Test results reported in the supplement of paper PMC6555819.

How the values were obtained:
Test in all cases: PBM binding z-score (relative to random genomic background probes); higher = stronger binding; sequences stand for … in GC…GCGATTGACAGCGTAGAATGAAGG
[1] = system: FXR:RXRa (NR concentration 270 nM, RXRa partner concentration 90 nM)
Method in brief: (§1)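 The probes on custom Agilent 4×180K protein-binding microarrays were double-stranded, with 34-nt variable regions bearing direct-repeat seeds, single-nucleotide variants, half-site ablations and random human genomic background sequences. Incubation lasted 1 h with ligand-free nuclear receptor dimers in PBS pH 7.4, 2% milk, 0.02% Triton X-100, 1 mM DTT, 0.2 mg/mL BSA and 0.4 mg/ml salmon testes DNA. Antibodies against each partner (one per run) detected bound dimers, and fluorescence scans were regression-normalized. Binding z-scores take the random background probes as reference.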

[2] = system: LXRa:RXRa (NR concentration 270 nM, RXRa partner concentration 90 nM)
Method in brief: as §1

[3] = system: LXRa homodimer (NR concentration 270 nM)
Method in brief: as §1

[4] = system: LXRb:RXRa (NR concentration 270 nM, RXRa partner concentration 90 nM)
Method in brief: as §1

[5] = system: LXRb homodimer (NR concentration 270 nM)
Method in brief: as §1

[6] = system: PPARa:RXRa (NR concentration 270 nM, RXRa partner concentration 90 nM)
Method in brief: as §1

[7] = system: PPARg:RXRa (NR concentration 180 nM, RXRa partner concentration 90 nM)
Method in brief: as §1

[8] = system: PPARg:RXRa 270nM:90nM, anti-RXR (NR concentration 270 nM, RXRa partner concentration 90 nM)
Method in brief: as §1

[9] = system: PPARg:RXRa 30nM:10nM, anti-RXR (NR concentration 30 nM, RXRa partner concentration 10 nM)
Method in brief: as §1

[10] = system: PPARg:RXRa 90nM:30nM, anti-RXR (NR concentration 90 nM, RXRa partner concentration 30 nM)
Method in brief: as §1

[11] = system: PPARg:RXRa DBDmut IVT, anti-RXR (DBD mutation: RXRa K156A/R161A, NR concentration 270 nM, RXRa partner concentration 90 nM)
Method in brief: as §1

[12] = system: PPARg:RXRa IVT, anti-PPARg (NR concentration 270 nM, RXRa partner concentration 90 nM)
Method in brief: as §1

[13] = system: PPARg DBDmut:RXRa IVT, anti-PPARg (DBD mutation: PPARg1 K132A/R137A, NR concentration 270 nM, RXRa partner concentration 90 nM)
Method in brief: as §1

[14] = system: PPARg DBDmut IVT, anti-PPARg (DBD mutation: PPARg1 K132A/R137A, NR concentration 270 nM)
Method in brief: as §1

[15] = system: PPARg homodimer (NR concentration 180 nM)
Method in brief: as §1

[16] = system: PXR:RXRa (NR concentration 270 nM, RXRa partner concentration 90 nM)
Method in brief: as §1

[17] = system: PXR homodimer (NR concentration 270 nM)
Method in brief: as §1

[18] = system: RARa:RXR (NR concentration 270 nM, RXRa partner concentration 90 nM)
Method in brief: as §1

[19] = system: RARa homodimer (NR concentration 270 nM)
Method in brief: as §1

[20] = system: RARb:RXRa (NR concentration 270 nM, RXRa partner concentration 90 nM)
Method in brief: as §1

Sequence | PBM binding z-score [1] | PBM binding z-score [2] | PBM binding z-score [3] | PBM binding z-score [4] | PBM binding z-score [5] | PBM binding z-score [6] | PBM binding z-score [7] | PBM binding z-score [8] | PBM binding z-score [9] | PBM binding z-score [10] | PBM binding z-score [11] | PBM binding z-score [12] | PBM binding z-score [13] | PBM binding z-score [14] | PBM binding z-score [15] | PBM binding z-score [16] | PBM binding z-score [17] | PBM binding z-score [18] | PBM binding z-score [19] | PBM binding z-score [20]
TAGCCTAGGTCTGATCGGGCCAGTATACGCTATA | -0.28 | -0.943 | -0.639 | -0.94 | -1.01 | -0.144 | 0.0558 | -0.669 | -0.329 | -0.45 | -0.797 | -0.522 | -0.763 | -0.994 | -0.906 | -0.673 | -1.05 | -0.33 | -1.47 | -0.362
CCAGTCAGGTGAGAAGGTAACTCAGCCTCGATTA | 0.104 | 0.00917 | -0.218 | -0.0607 | -0.774 | 0.601 | 0.294 | 1.13 | -0.0852 | 0.619 | 1.41 | 1.02 | -1.66 | -1.63 | 0.612 | -0.228 | -0.000389 | 0.355 | 0.15 | 0.754
CATACAGGGTCAGCTAGGCCAGAGGAGGGACGGC | 4.49 | 3.1 | -0.068 | 2.08 | 0.388 | 4.31 | 3.63 | 2.81 | 0.595 | 1.67 | 0.736 | 2.07 | 1.18 | 1.1 | 1.66 | 2.15 | -0.08 | 3.04 | 0.169 | 4.16
GTACCAAGGTGAATAGGTCGTTGGTGAGTAGGCG | 0.874 | 0.844 | -0.171 | 0.388 | -0.834 | 2.25 | 1.17 | 1.93 | 0.116 | 1.13 | 1.63 | 2.76 | -0.162 | -0.965 | 0.877 | 0.626 | -0.0296 | 1.9 | -0.0597 | 2.1
GCTAGCAGGCCATTTGGGTCACTCCATGACGGGC | -0.16 | -0.308 | -0.39 | -0.515 | -0.772 | 0.964 | 0.542 | 0.345 | -0.692 | -0.372 | 1.48 | 1.98 | -0.282 | -0.961 | -0.247 | 0.113 | -0.146 | 0.126 | -0.604 | 1.39
GCATATAGGTAATACAAGGTGAAAGACCGATTGT | 1.32 | 2.31 | 0.0608 | 0.571 | -0.236 | 1.46 | 1.65 | 1.57 | 0.368 | 0.978 | 3.84 | 3.44 | 0.445 | 0.718 | 0.0891 | 0.523 | -0.102 | 1.49 | 0.624 | 0.568
CGTCCAAGGTCAAAGCTCAGTGAAGAGATGACGG | 7.32 | 5.36 | 0.938 | 3.83 | 0.937 | 5.37 | 4.98 | 5.4 | 2.13 | 4.12 | 3.54 | 3.35 | 0.259 | -0.242 | 3.06 | 3.96 | 0.865 | 4.6 | 1.16 | 5.14
CAAACTGGGTCAAGGTCAAAGTCGGTTTGTGCCA | 6.14 | 4.7 | 2.42 | 4.41 | 0.882 | 5.96 | 9.55 | 7.65 | 6.43 | 7.63 | 8.04 | 8.43 | 4.25 | 1.48 | 4.04 | 5.26 | 2.48 | 5.2 | 1.14 | 4.95
TCTTGTAGATCAACCAGGTTAAGAAAGCCTGAGT | 0.429 | 0.506 | -0.188 | 0.429 | -0.277 | 0.901 | -0.376 | 1.51 | 2.7 | 2.07 | 2.07 | 0.996 | -0.047 | 0.818 | -0.217 | 0.658 | 0.148 | 0.664 | 0.037 | 0.316
CCGAGTAGGTTATGGGGCATTCAGGCAACGGTGA | 0.255 | 0.351 | -0.0528 | 0.508 | -0.322 | 2.11 | 3.48 | 4.31 | 2.03 | 3.91 | 3.19 | 3.21 | -0.378 | 0.039 | 0.874 | -0.0382 | 0.0489 | 0.571 | 0.139 | 0.99
ATCGAAAGGTCGAGGTGAGTATTGAGAAAGGGAA | 4.14 | 3.39 | -0.0656 | 2.81 | 0.293 | 4.74 | 3.29 | 3.53 | 1.37 | 2.19 | 0.628 | 2.34 | 0.498 | 0.451 | 1.67 | 2.33 | 0.428 | 3.07 | 0.977 | 4.15
TCTTGTAGAACAATAGAGGTTAAGAAAGTGCGCT | 0.656 | 2.99 | 0.526 | 1.58 | -0.26 | 1.92 | 0.287 | 1.7 | 2.64 | 2.2 | 1.83 | 1.45 | 0.641 | 0.472 | -0.0635 | 3.16 | 0.538 | 1.69 | 0.27 | 0.777
CGAACTAGGTCAAGAGGTCAAAGTCCGCTTCCCG | 7.13 | 6.37 | 6.49 | 5.6 | 1.59 | 6.58 | 10.1 | 7.94 | 7.44 | 8.35 | 8.26 | 8.1 | 0.974 | -0.335 | 5.23 | 6.23 | 3.31 | 7.7 | 2.18 | 5.48
